Assay outcomes as filed in PubChem BioAssay.
Only a selection was taken, and hits are over-represented in it overall.
RGS4 inhibitor: blocks human RGS4-accelerated GTP hydrolysis; P49798; Potency, µM (titrated, usually from 114 µM), actives largely listed as inhibitors; Transcreener GDP fluorescence polarization, RGS4-accelerated GTP hydrolysis; AID 504845; actives 0.039% (n = 390,000); further: nearly all actives have a fitted effect of over 75% in size
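MLSMR compounds (23 nl, pin-transferred) preincubated 10 min at room temperature with a 500nM (2x) first reagent, then RGS4 at 900nM (2x) plus Transcreener GDP mix added; fluorescence polarization (620/688 nm) read before and after 90 min at 30 °C.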
LDHA inh: inhibitors of human lactate dehydrogenase A | actives 0.15% (n = 480,000) | AID 1347041 | purified LDHA, NADH/diaphorase-resazurin fluorescence; hits give low values | activity change, % (values are at about 110 or 230 µM) | P00338; in the data active means activity change below about -30%; inconclusive means mostly about -25% to -30%
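Enzyme activity of human lactate dehydrogenase 5 (2 nM; 0.06 mM NADH, 0.2 mM pyruvate, 5 min, RT) is measured via a resazurin/diaphorase fluorescence readout of residual NADH.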
IDH1 R132H inh: inhibitors of human mutant IDH1 R132H; IDH1-R132H enzyme, NADPH consumption, diaphorase/resazurin fluorescence; O75874; actives 0.093% (n = 390,000); AID 602179; Potency, µM (series often up to 76.6 µM), most hits filed as inhibitors; further: nearly all actives have a fitted effect of over 65% in size
Target sequence (O75874 whole entry R132H, stated change not applied): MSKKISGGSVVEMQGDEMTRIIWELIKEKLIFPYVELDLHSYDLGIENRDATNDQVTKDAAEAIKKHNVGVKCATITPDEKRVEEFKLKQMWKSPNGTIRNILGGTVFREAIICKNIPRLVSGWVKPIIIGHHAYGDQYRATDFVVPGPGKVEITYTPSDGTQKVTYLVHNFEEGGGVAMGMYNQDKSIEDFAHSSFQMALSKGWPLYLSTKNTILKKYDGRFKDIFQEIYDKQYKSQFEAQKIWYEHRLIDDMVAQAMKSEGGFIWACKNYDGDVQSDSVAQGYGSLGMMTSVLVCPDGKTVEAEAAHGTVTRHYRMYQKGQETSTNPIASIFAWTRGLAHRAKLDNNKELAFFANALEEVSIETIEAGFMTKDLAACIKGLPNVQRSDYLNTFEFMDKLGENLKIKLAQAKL
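IDH1-R132H (0.5 ug/mL dispensed) in pH 7.5 Tris buffer was preincubated 30 min with compound, then given a substrate mix of 0.016 mM NADPH and 2 mM alpha-KG for 80 min at room temperature; remaining NADPH was read by diaphorase/resazurin fluorescence.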
ClpP mod: qHTS Assay for Activators of ClpP; ATP-dependent Clp protease proteolytic subunit (Bacillus subtilis (strain 168)), P80244; purified B. subtilis ClpP, FRET peptide cleavage, 20 min; Potency, µM (highest dose often 57.5 µM); actives 1.9% (n = 340,000); AID 651965, 2013; active means well fitted falling curve with a large enough effect; inconclusive means small, poorly fitted or top-dose-only effect; inactive means no such curve, though single readings can be large or run the other way; further: the source files actives as falling curves though it sought activators and does not explain the sign; nearly all actives have a fitted effect of over 65% in size
Target sequence (P80244 whole entry, looked up): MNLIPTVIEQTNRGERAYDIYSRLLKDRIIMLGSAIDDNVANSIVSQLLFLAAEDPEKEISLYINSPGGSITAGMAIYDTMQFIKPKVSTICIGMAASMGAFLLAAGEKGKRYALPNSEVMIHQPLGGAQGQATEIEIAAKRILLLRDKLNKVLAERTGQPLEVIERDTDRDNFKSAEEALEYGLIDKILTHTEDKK
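FRET quenching reversal measured ClpP activation: 10 microg/mL B. subtilis ClpP at pH 8 with the FRET-FV decapeptide, read at 430 nm after 320 nm excitation. The 20-min minus 0-min signal was scaled between DMSO/no-enzyme wells and ADEP (5.8 microM final).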
Mito fusion yeast: inhibitors of mitochondrial division or activators of mitochondrial fusion; S. cerevisiae fusion-defective mutant growth rescue, CellTiterGlo 48 h; Potency, µM (titrated, usually from 46.1 µM), hits mostly activators; actives 0.23% (n = 320,000); AID 485298; further: nearly all actives have a fitted effect of over 45% in size
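Growth-rescue viability read-out: after 48 h at the non-permissive 37C in glycerol/ethanol YPEG, yeast mitochondrial fusion mutants are measured by CellTiterGlo luminescence; compounds (23 nl pinned per well) restoring growth score as division inhibitors or fusion activators.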
S-ASM inh: inhibitors of human secretory acid sphingomyelinase. P17405. placental ASM, HMU-PC fluorogenic substrate, 60 min. Potency, µM (titrated, usually from 57.5 µM), usual class: inhibitors. actives 0.006% (n = 340,000). AID 504937
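Fluorescence read-out (Ex 386 nm, Em 447 nm) after stopping the reaction at pH 10. Enzyme: ASM from human placenta; substrate HMU-PC0, 9 uM final; 60 min, 37 °C. Compound preincubation 10 min, ambient temperature.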
A number is an active result; i = inactive; ? = inconclusive; nt = no result given; ! = repeats disagree; [ ] = dose if it differs, or a comment. Unless noted, the call rests on the fitted dose curve; in most records, active means well fitted curve in the direction sought with a large enough effect; inconclusive means small, poorly fitted or top-dose-only effect, or another doubt; inactive means no such curve, though single readings can be large; an effect the other way counts as inactive or inconclusive.

SMILES	RGS4 inhibitor	LDHA inh	IDH1 R132H inh	ClpP mod	Mito fusion yeast	S-ASM inh
CC(C)Oc1ccc(C(=O)Nc2ccc(-c3nc4ccccc4s3)cc2)cc1	i	i	i	i	nt	nt
Cn1cnc2c1c(=O)n(Cc1cccc(Cl)c1)c(=O)n2C	i	-32.4!	i	i	i	i
N#Cc1cc(N)ccc1Sc1ccccc1	i	i	i	?	i	i
CC(C)Sc1nc2c(c(=O)[nH]c(=O)n2C)n1CCc1ccccc1	i	i	i	18µM	i	i
COc1ccc(NC(=O)CSc2nnc3ccc(-c4ccccn4)nn23)cc1	i	i	i	16µM	i	nt
CCOC(=O)/C(C#N)=C/c1c(N2CCN(c3ccc(OC)cc3)CC2)nc2c(C)cccn2c1=O	i	i	i	32µM	i	i
Cn1c2ccc(F)cc2c2ncn(Cc3ccco3)c(=O)c21	i	i	i	25.1µM	i	i
O=C(NC1CCN(Cc2ccccc2)CC1)c1ccccc1Cl	i	i	i	i	i	i
CCCCn1c(=O)n(C)c(=O)c2c3c(sc21)COC(C)(C)C3	i	i	i	28µM	i	i
Cc1cccc(CSC(=N)N)c1	i	i	i	13µM	i	i
CC(C(=O)N1c2ccccc2CCc2ccccc21)n1nnc(-c2ccc(N(C)C)cc2)n1 (stereo not drawn)	i	i	i	?	i	i
Cc1ccc2c(c1)c(N=NC(N)=S)c(O)n2Cc1ccccc1	i	i	i	25µM	i	i
CC(NC(=O)c1ccccc1NS(=O)(=O)c1ccc(CCC(=O)O)cc1)c1ccccc1 (stereo not drawn)	i	i	i	28µM	i	i
COC(=O)c1ccc(COC(=O)CCc2nc(-c3ccccc3)c(-c3ccccc3)o2)cc1	i	i	i	31.6µM	i	i
Cc1c(C(=O)NCc2cccc(F)c2)oc2c1-c1[nH]ncc1CC2	i	i	i	28µM	nt	nt
CCCCn1c(=O)nc2n(-c3ccccc3)c3ccccc3cc-2c1=O	i	i	i	25.1µM	i	i
Clc1cccc(Cl)c1CNCCN1CCCC1	nt	i	nt	nt	nt	nt
CC12CC3(C)CC(CN)(C1)CC(CCN)(C2)C3	nt	i	nt	nt	nt	nt
O=C(c1ccccc1OCc1nc(-c2ccccc2)no1)N1CCN(Cc2ccccc2)CC1	nt	i	nt	nt	nt	nt
Cc1cccc(Nc2nnc(SCC3CCCCO3)s2)c1C (stereo not drawn)	i	i	i	10µM	i	i
CN1C(=O)/C(=C\C(=O)c2cccs2)c2ccccc21	?	i	i	nt	i	i
O=C(N/N=C/c1ccc(Cl)cc1)c1cc2c(s1)-c1ccccc1CC2	i	i	i	28µM	i	i
Cc1nn(C)c(C)c1NC(=O)c1nn(C)cc1Br	nt	i	nt	nt	nt	nt
CC1(C)Cc2cccc(OCC(=O)OCC(=O)Nc3ccc(C(N)=O)cc3)c2O1	i	i	i	25µM	i	nt
CC(C)CCC(C)NC(=O)CCCNC(N)=O (stereo not drawn)	nt	i	nt	nt	nt	nt
SMILES	RGS4 inhibitor	LDHA inh	IDH1 R132H inh	ClpP mod	Mito fusion yeast	S-ASM inh
Fc1ccc(Nc2nc(SCc3ccc(Cl)cc3)nc3ccccc23)cc1	i	i	i	35µM	nt	nt
N#Cc1c2c(c(NCCCN3CCOCC3)n3c1nc1ccccc13)CCC2	i	i	i	32µM	i	i
CC(Cc1ccccc1)NNC(=O)C(O)(Cc1ccccc1)Cc1ccccc1 (stereo not drawn)	nt	i	nt	nt	nt	nt
COc1ccc(CCNC(=O)c2cc(-c3ccc(C)cc3)nc3n[nH]c(-c4ccccc4)c23)cc1OC	i	i	i	13µM	nt	nt
CNC(=S)NNC(=O)c1cccc(Cl)c1	nt	i	nt	nt	nt	nt
O=S(=O)(NC(=NC1CCCCC1)c1ccccc1)c1ccccc1	i	i	i	i	i	i
NC(N)=NCc1ccc(CN2CCCC2)cc1	nt	i	nt	nt	nt	nt
CCC(=O)Nc1ccc2c(c1)C(=O)N(C)C2=O	i	i	i	28µM	i	i
CCOC(=O)c1ccccc1NC(=O)c1cnc(N2CCOCC2)c2ccccc12	i	i	i	32µM	nt	nt
CCn1c2c(c3cc(OCC(C)C)ccc31)CCCC2=O	i	i	i	28µM	i	i
O=C(C1COc2ccccc2O1)N1CCOCC1 (stereo not drawn)	i	i	i	15.8µM	i	i
COc1ccc(C(=O)NCc2c(C)oc(C)c2C(=O)O)cc1	i	i	i	16µM	i	i
CCCCNc1nc(-c2ccc(S(C)(=O)=O)cc2)cs1	nt	i	nt	nt	nt	nt
CCC1Oc2cc(S(=O)(=O)N(C)CC(=O)N3CCCc4ccccc43)c(C)cc2NC1=O (stereo not drawn)	nt	i	nt	nt	nt	nt
COc1ccc(C(=O)/C=C/c2ccc(C)cc2)c(O)c1	nt	i	nt	nt	nt	nt
Cc1ccc(Cl)cc1N1CCN(C(=O)C2CCN(S(=O)(=O)c3cccc4nonc34)CC2)CC1	i	i	i	i	nt	nt
Cc1cc(C)cc(NC(=O)c2oc3ccccc3c2COc2ccccc2)c1	i	i	i	25µM	i	i
CC(=O)c1cc2c(cc1N(C(=O)c1ccco1)C(C(=O)NC1CCCC1)c1ccccc1F)OCO2 (stereo not drawn)	i	i	i	i	i	i
O=C(O)c1cc(N2C(=O)C3CC=CCC3C2=O)ccc1NCc1cccnc1 (stereo not drawn)	i	i	i	31.6µM	i	i
CCOC(=O)c1[nH]c2ccccc2c1NC(=O)CCN1CCCC(C)C1 (stereo not drawn)	nt	i	nt	nt	nt	nt
CCNC(=O)c1cccc(NC(=O)c2cnc3ccccc3n2)c1	nt	i	nt	nt	nt	nt
COc1ccc(C(=O)CSc2nnc3c(=O)n(-c4ccc(C(C)C)cc4)ccn23)cc1OC	nt	i	nt	nt	nt	nt
O=C(Nc1ccc2c(c1)C(=O)NC2=O)c1cc(Cl)ccc1Cl	i	i	i	31.6µM	i	i
O=C(Cc1c(O)c2ccccc2[nH]c1=O)NC1CCCCCCC1	i	i	i	32µM	i	i
O=C(O)c1cc2c(s1)-c1ccccc1CC2	i	i	i	i	i	i
COc1ccc(NC(=O)c2cnc(N3CCCCC3)c3ccccc23)cc1Cl	i	i	i	?	nt	nt
Cc1ccc(-c2noc(CN(C)C(=O)COc3ccccc3)n2)cc1	nt	i	nt	nt	nt	nt
Cc1cccc(CS(=O)(=O)Cc2ccc(C(=O)NCCCN3CCCC3)o2)c1	i	i	i	i	i	i
COCCC1CCCCN1C(=O)c1cc(COc2ccc(C)nc2)on1 (stereo not drawn)	i	i	i	i	i	i
